A number with no mark means an inactive call. A call without a number means that no potency is given here. Calls of active or inactive are those of the source. The call rests on the fitted dose curve; in most records, active means well fitted activation curve with a large enough effect in the repeat runs; inconclusive means weak or mixed curves; inactive means flat fitted curve, though single readings scatter.

The nature of the assay: A CellTox Green Cytotoxicity Assay to monitor cytotoxicity in HepG2 cells - 0 hour (AID 1224882). Further: nearly all actives have a fitted effect of over 35% in size. The following applies: CellTox Green fluorescence; series mostly up to 76.8 µM. The source says: National Center for Advancing Translational Sciences [NCATS]
NIH Chemical Genomics Center [NCGC]
U.S. Environmental Protection Agency [EPA]
National Institutes of Environmental Health Sciences [NIEHS]
National Toxicology Program [NTP]
Cell-based models are critical for drug discovery. Determining the natural cytotoxic effects resulting from test compounds is an essential research activity. A CellTox Green Cytotoxicity Assay to monitor cytotoxicity in real time of continues cell culture during 40 hours of the compound treatment was used to screen Tox21 10K library compounds in HepG2 cells. CellTox Green Cytotoxicity Assay is a nonlytic, homogeneous, biofluorescent method to measure cytotoxicity in cell culture after experimental manipulation. The assay system uses a proprietary asymmetric cyanine dye that is excluded from viable cells but preferentially stains the dead cell's DNA. […] Viable cells produce no appreciable increases in fluorescence. Therefore, the fluorescence signal produced by the binding interaction with dead cell DNA is proportional to cytotoxicity.
The mixture of HepG2 cell suspension and reagents were dispensed at 600cells/6 ul/well in 1536-well tissue culture treated black solid bottom plates using a Multidrop dispenser. After the assay plates were incubated at a 37 C/5% CO2 incubator for 5 hours, 23 nL of compounds dissolved in DMSO, positive and negative controls was transferred to the assay plate by a pintool work station. The plates were incubated at 37 C for 40 hours. The fluorescence intensity were measured at 0h, 8h, 16h, 24h, 32h and 40h time points using ViewLux plate reader during compound treatment.
On to `O=C(O)c1cccc(O)c1`, for which the Potency result is “inactive”.
Still for that read-out and setting: then `CO/N=C1\CN(c2nc3c(cc2F)c(=O)c(C(=O)O)cn3C2CC2)CC1CN` (stereo not given), with “inactive”.
The same measure, in the same setting: then `Cc1nc2ccccn2c(=O)c1CCN1CCC(C(=O)c2ccc(F)cc2)CC1`, with “inactive”; and `CCN(CC)CCNC(=O)c1ccc(NC(C)=O)cc1`, with “inactive”; and `CN(C)CCOC1=Cc2ccccc2Sc2ccc(Cl)cc21`, with “inactive”.
Same read-out and setting: then `Cc1ccc(/C=N/n2c(-c3ccccc3)csc2=S)cc1`, with “inactive”; and `CC(=O)[C@H]1CC[C@H]2[C@@H]3C=CC4=CC(=O)CC[C@@]4(C)[C@@H]3CC[C@]12C`, with “inactive”; and `CCOC(=O)OCC`, with “inactive”.
Regarding `CC(=O)Nc1ccccc1C`, the Potency result was “inactive”.
The same measure, in the same setting: then `CCCCN(CCCC)CCCOC(=O)c1ccc(N)cc1`, with “inactive”.
With `Nc1ccc(S(=O)(=O)O)c(N)c1`, the Potency entry is “inactive”.
Still for that read-out and setting: then `CC[C@@H]([C@H](C)O)n1ncn(-c2ccc(N3CCN(c4ccc(OC[C@@H]5CO[C@@](Cn6cncn6)(c6ccc(F)cc6F)C5)cc4)CC3)cc2)c1=O`, with “inactive”; and `CC1=C(C=O)C(C)(C)CCC1`, with “inactive”; and `C=CC(C)(C)CC(=O)OC`, with “inactive”.
On the same count and under the same terms, in the case of `O=C(CCC1CCN(Cc2ccccc2)CC1)c1ccc2c(c1)NCCCC2` it was “inactive”; in that of `O=C(CS)OCCOC(=O)CS`, “inactive”; in that of `Cc1cc(OI)c(C(C)C)cc1-c1cc(C(C)C)c(OI)cc1C`, “inactive”.
Still for that read-out and setting: in the case of `CC(C)OCC1CO1` (stereo not given) it was “inactive”; in that of `CCOC(=O)N1CCC(n2c(=O)[nH]c3cc(Cl)ccc32)CC1`, “inactive”; in that of `COc1cc2c(cc1OC)-c1cc(=Nc3c(C)cc(C)cc3C)n(C)c(=O)n1CC2`, “inactive”.
As to `C[N+](C)(C)CCOC(N)=O`, the Potency result was “inactive”.
On to `C=CC(C)(O)CCCC(C)CCCC(C)CCCC(C)C` (stereo not given), for which the Potency result was “inactive”.
Still for that read-out and setting: then `CC(C)C(OC(=O)c1ccccc1)C(C)(C)COC(=O)c1ccccc1` (stereo not given), with “inactive”; and `CO[C@H]1C=CO[C@@]2(C)Oc3c(C)c(O)c4c(O)c(c5c(c4c3C2=O)=NC2(CCN(CC(C)C)CC2)N=5)NC(=O)/C(C)=C\C=C/[C@H](C)[C@H](O)[C@@H](C)[C@@H](O)[C@@H](C)[C@H](OC(C)=O)[C@@H]1C`, with “inactive”; and `CCCCCCCC/C=C\CCCCCCCC(=O)OC(CO)CO`, with “inactive”.
The same measure, in the same setting: then `CNCCCC1c2ccccc2C=Cc2ccccc21`, with “inactive”; and `C[Si]1(C)O[Si](C)(C)O[Si](C)(C)O1`, with “inactive”.
On the same count and under the same terms, then `O=C(CCCCCCCCC#CI)Oc1ccccc1`, with “inactive”.
On to `CN1C(=O)CC(C)(c2ccccc2)C1=O` (stereo not given), for which the Potency entry is “inactive”.
On the same count and under the same terms, then `CCOC(=O)/C=C/C(=O)O`, with “inactive”.
Same read-out and setting: in the case of `CC1C2CC(CC2C2CCCC(O)C2)C1(C)C` (stereo not given) it was “inactive”; in that of `CC(C)(C)CC(C)(C)c1ccc(OCCO)cc1`, “inactive”; in that of `CC1=CC(=O)CC(C)(C)C1(O)/C=C/C(C)=C\C(=O)O` (stereo not given), “inactive”.
The same measure, in the same setting: in the case of `Cc1nc2ccccc2s1` it was “inactive”; in that of `O=C(CCCN1CCC(O)(c2ccc(Br)cc2)CC1)c1ccc(F)cc1`, “inactive”.
In the case of `O=C(N/N=C/c1ccc([N+](=O)[O-])o1)c1ccc(O)cc1`, the Potency entry is “inactive”.
On to `CC1CN(c2cc3c(cc2F)c(=O)c(C(=O)O)cn3-c2ccc(F)cc2F)CCN1` (stereo not given), for which the cytotoxicity was 5.97% [at 6.97 µM].
For `CCCC1C(CC)=CC(CC)=CN1c1ccccc1` (stereo not given), the Potency entry was “inactive”.
On the same count and under the same terms, in the case of `O=C1NCCN1` it was “inactive”; in that of `O=C(C(=O)c1ccccc1)c1ccccc1`, “inactive”.

The values are drawn from PubChem BioAssay (Tox21).
